Measured values as given in ChEMBL document CHEMBL2218924, “A broad activity screen in support of a chemogenomic map for kinase signalling research and drug discovery” (Biochem J, 2013).

How the values were obtained:
[1] = biological target: BDNF/NT-3 growth factors receptor (Homo sapiens) (UniProt Q16620); settings: at 10 µM
[2] = biological target: T1, Tyrosine-protein kinase TXK (Homo sapiens) (UniProt P42681); settings: at 1 µM
T1 sequence (whole entry): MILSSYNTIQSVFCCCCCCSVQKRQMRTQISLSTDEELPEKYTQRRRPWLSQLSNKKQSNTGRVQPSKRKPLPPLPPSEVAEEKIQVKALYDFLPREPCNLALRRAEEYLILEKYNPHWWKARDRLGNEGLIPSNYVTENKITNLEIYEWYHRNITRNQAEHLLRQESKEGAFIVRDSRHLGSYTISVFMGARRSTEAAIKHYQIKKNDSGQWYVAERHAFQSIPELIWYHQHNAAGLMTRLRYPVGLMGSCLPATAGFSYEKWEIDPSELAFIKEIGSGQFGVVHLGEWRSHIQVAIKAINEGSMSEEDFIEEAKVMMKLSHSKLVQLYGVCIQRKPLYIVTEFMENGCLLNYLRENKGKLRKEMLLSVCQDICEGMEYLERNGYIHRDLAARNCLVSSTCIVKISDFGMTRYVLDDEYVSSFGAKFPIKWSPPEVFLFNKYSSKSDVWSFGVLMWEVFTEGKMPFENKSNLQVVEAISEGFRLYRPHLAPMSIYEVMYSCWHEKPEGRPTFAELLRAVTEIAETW

[3] = biological target: T1, Tyrosine-protein kinase TXK (Homo sapiens); settings: at 10 µM
[4] = biological target: T2, Serine/threonine-protein kinase ULK2 (Homo sapiens) (UniProt Q8IYT8); settings: at 1 µM
T2 sequence (whole entry): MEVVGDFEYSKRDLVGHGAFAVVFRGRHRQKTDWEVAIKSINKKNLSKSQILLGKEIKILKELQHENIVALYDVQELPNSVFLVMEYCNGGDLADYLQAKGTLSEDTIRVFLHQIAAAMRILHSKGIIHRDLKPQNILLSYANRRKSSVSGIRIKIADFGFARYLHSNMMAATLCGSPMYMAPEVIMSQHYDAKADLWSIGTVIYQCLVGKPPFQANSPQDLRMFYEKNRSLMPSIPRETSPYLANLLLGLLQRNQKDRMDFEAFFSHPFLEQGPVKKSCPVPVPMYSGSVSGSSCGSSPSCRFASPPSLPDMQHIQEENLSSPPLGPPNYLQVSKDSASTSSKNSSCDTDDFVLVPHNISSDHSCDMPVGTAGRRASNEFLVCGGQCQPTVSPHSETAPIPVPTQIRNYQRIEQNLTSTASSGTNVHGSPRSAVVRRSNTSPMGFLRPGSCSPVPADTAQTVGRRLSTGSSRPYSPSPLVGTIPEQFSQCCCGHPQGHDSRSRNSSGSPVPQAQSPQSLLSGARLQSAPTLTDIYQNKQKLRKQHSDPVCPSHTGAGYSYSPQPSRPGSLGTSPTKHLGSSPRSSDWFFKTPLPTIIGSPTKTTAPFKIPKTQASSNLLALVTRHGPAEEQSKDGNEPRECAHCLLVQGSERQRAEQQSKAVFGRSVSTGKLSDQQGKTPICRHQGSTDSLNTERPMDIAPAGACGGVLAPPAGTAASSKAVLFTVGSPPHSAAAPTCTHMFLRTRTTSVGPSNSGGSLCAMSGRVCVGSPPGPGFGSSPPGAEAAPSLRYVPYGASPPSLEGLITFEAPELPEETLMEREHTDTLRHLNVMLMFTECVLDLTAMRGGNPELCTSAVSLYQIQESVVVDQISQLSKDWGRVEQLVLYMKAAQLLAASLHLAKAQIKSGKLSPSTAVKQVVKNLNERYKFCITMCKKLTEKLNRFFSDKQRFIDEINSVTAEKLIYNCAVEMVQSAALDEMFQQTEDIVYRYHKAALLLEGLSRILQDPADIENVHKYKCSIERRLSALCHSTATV

[5] = biological target: T2, Serine/threonine-protein kinase ULK2 (Homo sapiens); settings: at 10 µM
[6] = biological target: T3, Serine/threonine-protein kinase ULK3 (Homo sapiens) (UniProt Q6PHR2); settings: at 1 µM
T3 sequence (whole entry): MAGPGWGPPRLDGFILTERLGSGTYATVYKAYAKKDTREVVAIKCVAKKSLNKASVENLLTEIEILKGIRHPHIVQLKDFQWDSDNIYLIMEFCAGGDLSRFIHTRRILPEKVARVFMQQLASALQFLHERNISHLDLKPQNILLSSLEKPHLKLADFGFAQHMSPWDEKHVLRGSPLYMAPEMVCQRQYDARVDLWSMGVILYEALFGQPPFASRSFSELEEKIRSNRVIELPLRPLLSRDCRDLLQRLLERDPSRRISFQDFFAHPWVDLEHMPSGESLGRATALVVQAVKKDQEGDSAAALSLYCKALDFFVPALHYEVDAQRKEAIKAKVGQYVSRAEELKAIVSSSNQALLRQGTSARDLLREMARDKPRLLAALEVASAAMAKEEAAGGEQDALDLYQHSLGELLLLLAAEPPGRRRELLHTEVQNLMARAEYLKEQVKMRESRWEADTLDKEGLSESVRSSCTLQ

[7] = biological target: T3, Serine/threonine-protein kinase ULK3 (Homo sapiens); settings: at 10 µM
[8] = biological target: Serine/threonine-protein kinase VRK2 (Homo sapiens) (UniProt Q86Y07); settings: at 1 µM
[9] = biological target: Serine/threonine-protein kinase VRK2 (Homo sapiens) (UniProt Q86Y07); settings: at 10 µM
[10] = biological target: Serine/threonine-protein kinase WNK2 (Homo sapiens) (UniProt Q9Y3S1); settings: at 1 µM;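 note: residual WNK2 kinase activity expressed as percent of uninhibited control, assayed in MOPS buffer at pH 7.0 containing EDTA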
Chain of Serine/threonine-protein kinase WNK2 (Homo sapiens) (Q9Y3S1 whole entry): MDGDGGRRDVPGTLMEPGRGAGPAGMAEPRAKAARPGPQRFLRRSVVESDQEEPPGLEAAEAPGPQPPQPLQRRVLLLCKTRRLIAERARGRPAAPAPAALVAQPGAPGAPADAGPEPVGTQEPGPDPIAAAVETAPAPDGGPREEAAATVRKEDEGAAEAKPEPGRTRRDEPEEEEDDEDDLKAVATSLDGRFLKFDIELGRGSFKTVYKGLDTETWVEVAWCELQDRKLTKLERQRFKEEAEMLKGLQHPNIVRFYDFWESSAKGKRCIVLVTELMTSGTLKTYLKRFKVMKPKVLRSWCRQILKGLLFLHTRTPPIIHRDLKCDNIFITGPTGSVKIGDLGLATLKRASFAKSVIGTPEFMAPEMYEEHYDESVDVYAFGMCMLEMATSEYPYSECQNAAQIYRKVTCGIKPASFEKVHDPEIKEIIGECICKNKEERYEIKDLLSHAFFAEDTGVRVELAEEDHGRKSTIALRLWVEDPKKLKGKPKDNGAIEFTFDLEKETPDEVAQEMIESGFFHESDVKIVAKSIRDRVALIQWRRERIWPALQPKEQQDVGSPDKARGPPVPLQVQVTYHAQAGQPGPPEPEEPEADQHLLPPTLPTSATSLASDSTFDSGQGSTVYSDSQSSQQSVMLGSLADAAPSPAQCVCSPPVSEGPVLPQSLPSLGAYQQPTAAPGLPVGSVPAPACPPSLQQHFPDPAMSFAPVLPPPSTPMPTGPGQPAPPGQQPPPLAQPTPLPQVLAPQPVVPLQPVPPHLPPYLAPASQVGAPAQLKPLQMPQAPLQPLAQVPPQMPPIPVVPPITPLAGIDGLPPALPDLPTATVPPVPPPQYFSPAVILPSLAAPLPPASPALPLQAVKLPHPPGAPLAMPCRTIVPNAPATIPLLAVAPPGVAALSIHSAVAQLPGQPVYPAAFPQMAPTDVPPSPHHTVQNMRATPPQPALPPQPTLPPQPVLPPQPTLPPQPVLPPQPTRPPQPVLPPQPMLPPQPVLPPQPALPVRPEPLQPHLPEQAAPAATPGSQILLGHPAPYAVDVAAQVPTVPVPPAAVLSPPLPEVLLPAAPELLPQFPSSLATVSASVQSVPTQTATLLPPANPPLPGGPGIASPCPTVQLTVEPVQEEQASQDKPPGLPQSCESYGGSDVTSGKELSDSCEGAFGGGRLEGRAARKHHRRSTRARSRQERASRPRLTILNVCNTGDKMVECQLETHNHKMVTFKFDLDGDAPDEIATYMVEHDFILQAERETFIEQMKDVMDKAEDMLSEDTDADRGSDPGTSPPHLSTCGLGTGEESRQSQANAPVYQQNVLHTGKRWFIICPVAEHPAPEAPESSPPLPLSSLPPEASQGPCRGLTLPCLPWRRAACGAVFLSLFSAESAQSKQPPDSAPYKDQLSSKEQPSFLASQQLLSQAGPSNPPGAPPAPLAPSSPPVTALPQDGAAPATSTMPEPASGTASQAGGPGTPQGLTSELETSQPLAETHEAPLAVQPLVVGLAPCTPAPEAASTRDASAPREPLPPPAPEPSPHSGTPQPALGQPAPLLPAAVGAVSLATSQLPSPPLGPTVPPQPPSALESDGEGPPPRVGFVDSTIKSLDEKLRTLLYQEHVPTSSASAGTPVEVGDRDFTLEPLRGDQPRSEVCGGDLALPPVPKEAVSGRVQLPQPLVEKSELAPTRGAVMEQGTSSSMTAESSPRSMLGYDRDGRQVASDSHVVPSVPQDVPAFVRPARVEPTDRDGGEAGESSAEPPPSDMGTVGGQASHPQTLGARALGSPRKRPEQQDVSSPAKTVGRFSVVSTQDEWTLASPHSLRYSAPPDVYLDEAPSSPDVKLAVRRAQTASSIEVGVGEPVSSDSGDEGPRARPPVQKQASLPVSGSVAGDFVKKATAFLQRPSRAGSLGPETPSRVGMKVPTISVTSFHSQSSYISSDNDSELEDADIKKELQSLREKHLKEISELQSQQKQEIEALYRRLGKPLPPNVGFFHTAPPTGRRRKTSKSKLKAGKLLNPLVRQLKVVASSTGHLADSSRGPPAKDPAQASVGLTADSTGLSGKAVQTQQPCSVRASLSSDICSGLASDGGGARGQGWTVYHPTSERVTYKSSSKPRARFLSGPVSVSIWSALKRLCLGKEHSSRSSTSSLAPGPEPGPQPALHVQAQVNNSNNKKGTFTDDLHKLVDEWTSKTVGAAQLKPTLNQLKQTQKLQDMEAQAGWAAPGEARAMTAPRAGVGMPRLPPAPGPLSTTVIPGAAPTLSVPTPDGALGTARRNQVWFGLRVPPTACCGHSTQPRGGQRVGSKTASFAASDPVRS

Chain of Serine/threonine-protein kinase VRK2 (Homo sapiens) (Q86Y07 whole entry): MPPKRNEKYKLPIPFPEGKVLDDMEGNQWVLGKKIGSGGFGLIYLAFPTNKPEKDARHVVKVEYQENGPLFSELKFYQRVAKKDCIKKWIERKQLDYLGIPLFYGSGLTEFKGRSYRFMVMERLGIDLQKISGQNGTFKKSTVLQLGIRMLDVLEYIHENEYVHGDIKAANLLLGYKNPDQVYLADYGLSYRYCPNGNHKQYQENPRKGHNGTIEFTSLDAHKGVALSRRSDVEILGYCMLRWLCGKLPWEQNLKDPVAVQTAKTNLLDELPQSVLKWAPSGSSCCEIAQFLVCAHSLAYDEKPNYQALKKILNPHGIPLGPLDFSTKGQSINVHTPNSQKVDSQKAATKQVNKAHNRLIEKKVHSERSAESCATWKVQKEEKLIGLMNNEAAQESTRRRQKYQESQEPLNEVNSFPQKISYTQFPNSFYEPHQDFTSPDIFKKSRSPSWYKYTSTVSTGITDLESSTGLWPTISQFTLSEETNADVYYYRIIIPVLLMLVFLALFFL
Chain of BDNF/NT-3 growth factors receptor (Homo sapiens) (Q16620 32-822 limits assumed): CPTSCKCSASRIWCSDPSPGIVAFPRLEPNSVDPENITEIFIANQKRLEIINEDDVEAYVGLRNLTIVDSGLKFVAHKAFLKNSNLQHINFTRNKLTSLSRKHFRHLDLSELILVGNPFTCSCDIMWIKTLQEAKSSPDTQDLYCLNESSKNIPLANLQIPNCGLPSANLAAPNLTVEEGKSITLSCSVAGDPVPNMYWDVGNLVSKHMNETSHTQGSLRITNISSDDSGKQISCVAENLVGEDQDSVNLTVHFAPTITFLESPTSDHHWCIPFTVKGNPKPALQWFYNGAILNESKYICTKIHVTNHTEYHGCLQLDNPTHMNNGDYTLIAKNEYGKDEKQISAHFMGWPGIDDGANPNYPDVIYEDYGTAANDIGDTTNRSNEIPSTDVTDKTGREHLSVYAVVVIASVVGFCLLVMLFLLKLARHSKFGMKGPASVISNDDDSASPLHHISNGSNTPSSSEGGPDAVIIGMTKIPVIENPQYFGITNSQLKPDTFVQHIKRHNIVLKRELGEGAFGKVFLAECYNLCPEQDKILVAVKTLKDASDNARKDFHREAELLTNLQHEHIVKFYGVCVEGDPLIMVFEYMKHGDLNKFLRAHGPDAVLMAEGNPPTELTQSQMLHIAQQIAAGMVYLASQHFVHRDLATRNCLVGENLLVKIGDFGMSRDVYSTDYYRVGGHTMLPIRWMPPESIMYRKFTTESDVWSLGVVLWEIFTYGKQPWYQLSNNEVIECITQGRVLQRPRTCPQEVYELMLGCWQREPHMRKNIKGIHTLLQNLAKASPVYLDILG

SMILES | residual activity [1] [%] | residual activity [2] [%] | residual activity [3] [%] | residual activity [4] [%] | residual activity [5] [%] | residual activity [6] [%] | residual activity [7] [%] | residual activity [8] | residual activity [9] [%] | residual activity [10]
COc1ccc(OC)c2c(=S)c3ccccc3[nH]c12 | 92 | 84 | 86 | 100 | 102 | 86 | 101 | 91% (inactive) | 86 | 86% (inactive)
COc1cccc(-c2cc(=O)c3ccccc3o2)c1N | 87 | 77 | 73 | 117 | 108 | 100 | 105 | 99% (inactive) | 96 | 104% (inactive)
COc1cc2ncnc(N3CCN(C(=O)Nc4ccc(Oc5ccccc5)cc4)CC3)c2cc1OC | 44 | 108 | 119 | 100 | 100 | 97 | 90 | 94% (inactive) | 86 | 84% (inactive)
Cc1cc(Nc2nc(-c3ccccc3)nc3ccccc23)n[nH]1 | 0 | 30 | 2 | – | – | 29 | 4 | – | – | 74% (inactive)
Cc1cccc(-c2[nH]c(C(C)(C)C)nc2-c2ccc3c(c2)OCO3)n1 | – | – | 98 | – | 94 | 104 | 96 | 105% (inactive) | 71 | 106% (inactive)
O=C1Nc2ccc(Br)cc2/C1=C\c1cc2c([nH]1)CCCC2 | 44 | 107 | 76 | – | – | 52 | 55 | – | – | 110% (inactive)
CC(=O)O/N=C1\C(=C2\C(=O)Nc3cc(Br)ccc32)Nc2ccccc21 | 1 | 74 | 19 | 93 | 101 | 95 | 66 | 99% (inactive) | 97 | 104% (inactive)
c1ccc(-c2n[nH]cc2-c2ccnc3ccccc23)nc1 | – | – | 64 | – | 97 | 100 | 98 | 95% (inactive) | 67 | 105% (inactive)
CCN(CC)C(=O)c1ccc(Nc2nc(OCC3CCCCC3)c3nc[nH]c3n2)cc1 | 2 | 49 | 5 | 80 | 35 | 36 | 8 | – | – | 96% (inactive)
O=C1c2ccccc2-[n+]2ccc3c([nH]c4ccccc43)c21 | 89 | 75 | 75 | – | 96 | 92 | 95 | 93% (inactive) | 92 | 95% (inactive)
C[C@@H](N)[C@H]1CC[C@H](C(=O)Nc2ccncc2)CC1 | 99 | 100 | 94 | 85 | 39 | 95 | 68 | 96% (inactive) | – | 95% (inactive)
O=C1NC(=O)/C(=C/c2ccc3c(c2)OC(F)(F)O3)S1 | 24 | 109 | 104 | 106 | 97 | 105 | 89 | 112% (inactive) | 97 | 114% (inactive)
Ic1cccc(CSc2nnc(-c3ccncc3)o2)c1 | 28 | 75 | 81 | 98 | – | 86 | 92 | 92% (inactive) | 79 | 87% (inactive)
COc1cc2ncnc(Nc3ccc(O)c(Br)c3)c2cc1OC | 87 | 81 | 46 | 89 | 76 | 91 | 50 | 83% (inactive) | 56 | 96% (inactive)
CO[C@@H]1[C@H](N(C)C(=O)c2ccccc2)C[C@H]2O[C@]1(C)n1c3ccccc3c3c4c(c5c6ccccc6n2c5c31)C(=O)NC4 | -12 | 82 | 69 | – | 76 | 17 | 5 | 99% (inactive) | 94 | 90% (inactive)
Cc1cncc2cccc(S(=O)(=O)N3CCCN(C(=O)CN)C[C@H]3C)c12 | – | 100 | 91 | 93 | 47 | 97 | 59 | 94% (inactive) | 66 | –
Oc1ccc(-c2nc(-c3ccc(F)cc3)c(-c3ccncc3)[nH]2)cc1 | 61 | 78 | 43 | 112 | 104 | 102 | 95 | 117% (inactive) | 86 | 118% (inactive)
CCC(=O)Nc1ccc2ncnc(Nc3cccc(Br)c3)c2c1 | 119 | 108 | 78 | 106 | 100 | 107 | 89 | 106% (inactive) | 86 | 99% (inactive)
O=C1NC(=O)/C(=C\c2ccc3nccnc3c2)S1 | 94 | 100 | 93 | 104 | 82 | 99 | 63 | 93% (inactive) | 92 | 82% (inactive)

SMILES | residual activity [1] [%] | residual activity [2] [%] | residual activity [3] [%] | residual activity [4] [%] | residual activity [5] [%] | residual activity [6] [%] | residual activity [7] [%] | residual activity [8] | residual activity [9] [%] | residual activity [10]
COc1cc2ncc(-c3ccccc3)nc2cc1OC | 37 | 96 | 73 | – | – | – | 86 | – | – | –
Nc1cccc(-c2cc3c(Oc4cccc(O)c4)ncnc3[nH]2)c1 | 44 | 27 | 3 | – | 76 | 31 | 6 | 100% (inactive) | 89 | 88% (inactive)
c1ccc(-c2n[nH]c3c2oc2ccccc23)cc1 | -3 | 97 | 73 | – | 86 | – | 71 | 99% (inactive) | 77 | 114% (inactive)
COc1ccc(S(=O)(=O)N(CCO)c2ccccc2CN(C)C/C=C/c2ccc(Cl)cc2)cc1 | 61 | 94 | 67 | 113 | 94 | 93 | 95 | 102% (inactive) | 80 | 100% (inactive)
Oc1n[nH]c2nnc(-c3c(-c4ccccc4)nn4ccccc34)cc12 | 84 | 73 | 67 | 91 | 91 | 92 | 95 | 89% (inactive) | 82 | 93% (inactive)
CO[C@H]1C[C@@H]2CC[C@@H](C)[C@@](O)(O2)C(=O)C(=O)N2CCCC[C@H]2C(=O)O[C@H]([C@H](C)C[C@@H]2CC[C@@H](O)[C@H](OC)C2)CC(=O)[C@H](C)/C=C(\C)[C@@H](O)[C@@H](OC)C(=O)[C@H](C)C[C@H](C)/C=C/C=C/C=C/1C | – | 109 | 111 | 91 | 98 | 100 | 94 | 97% (inactive) | 97 | 96% (inactive)
CN(C)CCCn1cc(C2=C(c3c[nH]c4ccccc34)C(=O)NC2=O)c2ccccc21 | 14 | – | 79 | 110 | 88 | 101 | 61 | 119% (inactive) | 76 | 120% (inactive)
O=Nc1c(-c2c(O)[nH]c3ccccc23)[nH]c2ccccc12 | 0 | 45 | 11 | 93 | 59 | 55 | 12 | 71% (inactive) | 28 | 90% (inactive)
O=C1NC(=O)c2cc(Nc3ccc(F)cc3)c(Nc3ccc(F)cc3)cc21 | 88 | 79 | 27 | 107 | 89 | 107 | 81 | 99% (inactive) | 86 | 82% (inactive)
CNc1cc2c(Nc3cccc(Br)c3)ncnc2cn1 | 21 | 98 | 64 | 103 | 95 | 103 | 70 | 99% (inactive) | 91 | 105% (inactive)
Cn1nc2c3c(cccc31)C(=O)c1ccccc1-2 | 66 | 82 | 61 | – | 104 | 89 | 84 | 92% (inactive) | 77 | 93% (inactive)
N#C/C(=C(\N)Sc1ccc(N)cc1)c1ccccc1C(F)(F)F | 72 | 74 | 86 | 119 | 107 | 95 | 94 | 101% (inactive) | 95 | 101% (inactive)
CCN(CC)CCCCN1c2ccccc2Oc2ccc(Cl)cc21 | 87 | 99 | 81 | 116 | 96 | 111 | 98 | 126% (inactive) | 99 | 122% (inactive)
CCOc1cc2ncnc(Nc3cccc(Br)c3)c2cc1OCC | 88 | 75 | 24 | 94 | 78 | 96 | 71 | 99% (inactive) | 74 | 102% (inactive)
N#Cc1cnc2cnc(NCc3cccnc3)cc2c1Nc1ccc(F)c(Cl)c1 | 1 | 86 | 69 | – | – | 100 | 88 | – | 93 | –
O=[N+]([O-])c1ccc(-c2nc(-c3ccc(F)cc3)c(-c3ccncc3)[nH]2)cc1 | 107 | 61 | 66 | 112 | 106 | 103 | 103 | – | 93 | 102% (inactive)
N#CC(C#N)=C(N)/C(C#N)=C/c1ccc(O)cc1 | 116 | 78 | 67 | – | – | 100 | 92 | 100% (inactive) | 94 | –
COc1cc2ncnc(Nc3ccc(Oc4ccccc4)cc3)c2cc1OC | 147 | 56 | 34 | 109 | 95 | 96 | 79 | 99% (inactive) | 73 | 92% (inactive)
